LYPLA1 counter: blocks human lysophospholipase 1, a PME1 counter-screen; recombinant LYPLA1, FP-Rh probe fluorescence polarization; 320,000 compounds, 0.16% hits; inhibition, % at 5.9 µM;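 active means inhibition above the mean of all tested compounds plus 3 SD, set per campaign, cut at about 14% in these data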;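 further: inhibitors block serine hydrolase probe labeling of LYPLA1 so polarization falls; 0% = enzyme with DMSO and 100% = wells lacking LYPLA1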
Target sequence (O75608 whole entry, looked up): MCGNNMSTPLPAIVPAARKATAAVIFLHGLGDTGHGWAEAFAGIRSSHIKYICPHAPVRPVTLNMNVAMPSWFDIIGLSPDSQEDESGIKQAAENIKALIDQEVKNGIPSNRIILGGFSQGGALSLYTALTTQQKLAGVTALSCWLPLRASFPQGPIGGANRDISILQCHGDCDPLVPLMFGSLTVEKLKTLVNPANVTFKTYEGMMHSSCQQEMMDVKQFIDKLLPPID
LYPLA2 inh: blocks human lysophospholipase 2, a PME1 counter-screen. 320,000 compounds, 0.38% hits. inhibition, % at 5.9 µM. AID 2177. recombinant LYPLA2, FP-Rh probe fluorescence polarization;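 active means inhibition above the screen-wide mean plus 3 SD, limit set per campaign, cut at about 26% in these data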;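 further: 0% = LYPLA2 with DMSO and 100% = wells lacking LYPLA2 enzyme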
Target sequence (O95372 whole entry, looked up): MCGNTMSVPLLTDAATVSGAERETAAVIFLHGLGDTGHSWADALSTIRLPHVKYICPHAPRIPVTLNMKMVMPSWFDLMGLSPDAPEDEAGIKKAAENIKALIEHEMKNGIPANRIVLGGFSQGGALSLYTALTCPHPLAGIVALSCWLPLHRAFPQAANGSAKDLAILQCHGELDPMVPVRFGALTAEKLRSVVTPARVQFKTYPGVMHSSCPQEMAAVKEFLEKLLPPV
PAD4 inh: blocks human protein arginine deiminase 4; Q9UM07; recombinant PAD4, RCA probe fluorescence polarization; inhibition, % at 6.36 µM; 330,000 compounds, 0.41% hits; AID 485272;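 active means percent inhibition above a cutoff equal to the mean of all tested compounds plus 3 SD, cut at about 15% in these data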;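 further: 0% = PAD4 with RCA probe and DMSO and 100% = probe without PAD4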
GSTO1 inh: GSTO1 inhibition, counter-screen for RBBP9 inhibitors; P78417; recombinant GSTO1, activity-based probe fluorescence polarization; inhibition, % at 5.96 µM; 300,000 compounds, 1.1% hits;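 active means inhibition above the campaign mean inhibition plus 3 SD, cut at about 35% in these data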;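 further: 0% = GSTO1-1 with DMSO and 100% = wells lacking GSTO1-1 enzyme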
Target sequence (P78417 whole entry, looked up): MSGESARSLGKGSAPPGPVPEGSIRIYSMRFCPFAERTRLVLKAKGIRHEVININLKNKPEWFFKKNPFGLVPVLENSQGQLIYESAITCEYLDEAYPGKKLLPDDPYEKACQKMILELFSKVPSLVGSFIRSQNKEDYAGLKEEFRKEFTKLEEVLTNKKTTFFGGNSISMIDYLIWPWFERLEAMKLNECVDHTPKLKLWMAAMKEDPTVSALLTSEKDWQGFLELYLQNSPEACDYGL
PME-1 inh: blocks human protein phosphatase methylesterase 1; Q9Y570; recombinant PME-1, FP-Rh probe fluorescence polarization; inhibition, % at 5.9 µM; 320,000 compounds, 0.53% hits; AID 2130;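 active means inhibition above the campaign mean of all compounds plus 3 SD, cut at about 26% in these data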;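 further: competitive labeling of PME-1 active site by serine hydrolase directed probe; 0% = PME-1 with DMSO and 100% = wells lacking PME-1 enzyme; inhibitors block probe labeling so polarization falls and inhibition rises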
Fam108B inh: blocks mouse Fam108B hydrolase in RBBP9 counter-screen. recombinant Fam108B, FP-Rh probe fluorescence polarization. inhibition, % at 9.51 µM. 300,000 compounds, 0.33% hits. AID 1947;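 active means inhibition above the screen mean inhibition plus 3 SD, computed separately per campaign, cut at about 18% in these data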;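 further: inhibitors lower polarization as less probe binds the enzyme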
Fam108b inh conf: confirmation of mouse Fam108b serine hydrolase inhibitors | shares compounds with Fam108B inh | 930 compounds, 44% hits | recombinant Fam108b, FP-Rh probe fluorescence polarization | inhibition, % at 9.51 µM;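 active means inhibition above a limit from the primary screen, the mean over all compounds plus 3 SD, cut at about 19% in these data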;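 further: 0% = median of active Fam108b wells and 100% = catalytically dead S170A mutant; inhibitors free the probe so polarization falls as inhibition rises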
Fam108b ABPP HTS: mouse ABHD17B inhibition. shares compounds with Fam108B inh. recombinant Fam108b, gel-based ABPP, fluorophosphonate probe. inhibition, % at 20 µM. 260 compounds, 44% hits; in the data active means inhibition above about 40%
GSTO1 inh conf: confirmation of human GSTO1 inhibitors | inhibition, % at 5.96 µM | shares compounds with GSTO1 inh | recombinant GSTO1, probe fluorescence polarization | 2,400 compounds, 54% hits | AID 2176;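 active means inhibition above the primary screen's cutoff, its mean inhibition plus 3 SD, cut at about 35% in these data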;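 further: loss of polarization as inhibitors block binding of rhodamine sulfonate ester activity probe; 0% = GSTO1 with DMSO and 100% = wells lacking GSTO1 enzyme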
Numbers without * were called inactive; · = no result shown. A selection: hits, their analogues and other compounds. The true share with any hit is near 1.8%.

SMILES	LYPLA1 counter	LYPLA2 inh	PAD4 inh	GSTO1 inh	PME-1 inh	Fam108B inh	Fam108b inh conf	GSTO1 inh conf	others
CCCCNC(=O)Cn1c(-c2ccc(OC)cc2)noc1=O	-1.4	5.0	2.5	1.7	-1.4	0.8	·	·
CSc1ccc(CCNC(=O)c2cccc3c2C(=O)N(C2CCCCC2)C3)cc1	-4.5	-13.1	-4.0	-5.2	-13.8	-10.1	·	·
O=c1cnnc(NCc2ccccc2)[nH]1	-2.7	-2.6	0.8	0.4	-4.8	22.3*	2.2	·
O=C(Nc1ccc2c(c1)OCO2)[C@@H]1[C@@H]2C(=O)N(C3CCCCC3)C(=O)[C@@H]2C2c3ccccc3C=CN21 (stereo not given in full)	-2.4	6.1	-8.6	14.5	4.2	7.6	·	·
COc1ccc(CC(=O)NC(C)c2ccc3ccccc3c2)cc1 (stereo not given)	0.6	3.6	-0.8	27.4	0.0	0.9	·	·
O=C(Nc1ccc(-c2csc(Nc3ccc(Cl)cc3)n2)cc1)c1cccc(C(F)(F)F)c1	-10.9	6.1	-2.0	-12.4	26.4*	49.7*	67.7*	·	Fam108b ABPP HTS=95.0*
Cc1ccc(NCC(=O)N=Nc2c(O)[nH]c3ccc([N+](=O)[O-])cc23)cc1	-0.7	6.1	-4.2	33.1	-1.3	4.7	·	·
CCOC(=O)C1=C(SCC)c2cc3c(n2C1=O)CCCC3	1.8	0.5	4.9	37.7*	8.0	22.5*	13.8	21.1
CCCCNC(=O)Oc1c(Br)cc2sc(=O)oc2c1Br	-1.0	-2.4	-9.6	66.3*	-10.1	25.7*	1.2	19.1
CN(C)S(=O)(=O)c1cccc(NC(=O)c2cc(=O)[nH]c3ccccc23)c1	-1.8	2.0	1.6	1.6	11.0	3.4	·	·
COc1cccc(C=NNC(=O)c2[nH]c(C)c(C(=O)NN=Cc3cccc(OC)c3O)c2C)c1O	·	·	·	·	·	·	·	·	Fam108b ABPP HTS=95.0*
O=[N+]([O-])c1cc(/C=N/O)ccc1Oc1cccc(Cl)c1	-5.4	8.2	-2.8	1.5	14.2	-2.5	·	·
O=C(COc1ccc(Br)cc1)N1CCN(S(=O)(=O)/C=C/c2ccccc2)CC1	-1.6	8.7	-3.2	0.9	9.5	3.9	·	·
N#CC1=C(c2ccccc2)/C(=C/c2ccccc2)OC1=O	7.7	4.1	-1.1	3.2	10.8	19.4*	23.3*	·
COc1cc2c(cc1NC(=O)Nc1cccc(C)c1)oc1ccccc12	-11.6	5.6	-4.5	-2.6	35.8*	22.5*	8.1	·
COc1ccc(NC(=O)CCNS(=O)(=O)c2cccc3nsnc23)c(OC)c1	0.5	0.5	1.9	2.1	3.8	1.7	·	·
CN(C)S(=O)(=O)c1cccc(NC(=O)c2c[nH]c3ccccc23)c1	-14.7	-34.1	2.5	-8.3	-14.6	125.7*	-18.5	·
O=C1N/C(=N\c2ccccn2)SC1Cc1ccccc1Cl (stereo not given)	0.3	-4.6	1.9	4.7	0.5	2.2	·	·
O=C(O)C1Nc2ccc(OC(F)(F)F)cc2C2C=CCC12 (stereo not given)	-1.1	7.3	1.1	48.2*	6.2	22.5*	4.2	19.0
O=C1CC(=O)N(Cc2ccco2)C(=S)N1	-13.2	-22.7	-18.8	-48.4	-52.1	-4.8	·	·
CC(=O)Nc1ccc(NC(=O)Cn2nc([N+](=O)[O-])c(Br)c2C)cc1	2.4	3.8	0.3	0.9	-7.2	4.2	·	·
O=C(O)c1ccc(CSc2ncn[nH]2)cc1	1.3	0.1	-0.7	6.4	-2.2	-4.9	·	·
c1coc(-c2nc(-c3ccco3)c(-c3ccco3)nc2-c2ccco2)c1	-15.4	-0.9	44.6*	79.9*	4.1	71.4*	9.6	36.7*
COc1ccc(/C=C2/SC(=S)N(CCC(=O)O)C2=O)cc1	0.2	-1.5	-3.1	15.2	2.3	3.4	·	·
COc1ccc(N=Nc2nc3cc(Br)c(Br)cc3n2C)c(OC)c1	3.8	9.6	9.3	40.2*	61.3*	31.3*	12.0	33.2
SMILES	LYPLA1 counter	LYPLA2 inh	PAD4 inh	GSTO1 inh	PME-1 inh	Fam108B inh	Fam108b inh conf	GSTO1 inh conf	others
O=C1N[C@@H](Cc2ccccc2)COC(=O)[C@@H](Cc2ccc(F)cc2)C/C=C\C[C@@H]1CC(=O)N(CCO)Cc1ccccc1	·	·	-1.2	·	·	·	·	·
CCCSc1ccc(-c2nn(-c3ccccc3)cc2/C=C(/C#N)C(=O)NCCCOC)cc1	-3.0	0.3	5.5	6.9	-9.5	-5.1	·	·
COc1cccc2c1NC(C(=O)O)C1CC=CC21 (stereo not given)	-2.7	6.0	1.3	61.3*	14.2	53.4*	16.5	45.7*
O=c1c(O)c(-c2cc(O)c(O)c(O)c2)oc2cc(O)cc(O)c12	-31.3	-21.7	-6.3	78.8*	18.5	30.9*	-26.7	48.0*
Cc1nn(-c2ccccc2)c(N2CCCC2)c1/C=N/NC(=O)c1cc2ccccc2cc1O	-9.6	0.7	3.4	-2.8	38.0*	27.2*	9.0	·
Cc1cc(Br)ccc1NC(=O)CN(C)C(=O)c1cc(S(=O)(=O)N(C)C)ccc1N1CCCC1	-2.7	4.1	1.7	4.2	-5.1	-1.6	·	·
CCN(Cc1ccncc1)C(=O)C1CCN(S(=O)(=O)c2cccs2)CC1	1.8	0.7	0.9	4.2	8.8	4.1	·	·
C/C(=N\NC(=O)c1cc(O)cc(O)c1)c1ccc(NC(=O)Cc2ccccc2)cc1	-7.8	3.5	-1.0	37.8*	1.6	26.6*	9.7	46.7*
Nc1nc2ccccc2n1N=Cc1ccc(Br)cc1	·	·	·	·	·	·	·	·	Fam108b ABPP HTS=0.0
Oc1ccc(/C=N/Nc2ccc(Cl)nn2)c(O)c1O	-4.6	1.1	6.3	71.0*	-2.7	23.4*	-7.5	14.6
Cc1cc(NS(=O)(=O)c2ccc(Nc3nc(-c4ccc(C)c(C)c4)cs3)cc2)no1	8.8	5.8	-1.6	9.0	19.1	2.5	·	·
CC(=O)c1cc(O)c2ccccc2c1O	6.3	0.6	3.9	46.3*	39.2*	31.2*	17.6	39.1*
COc1ccc2nc(-c3ccco3)c(-c3ccco3)nc2c1	-3.0	4.2	2.5	71.9*	-1.2	21.4*	53.7*	41.0*	Fam108b ABPP HTS=35.0
CC(C)Oc1cccc(C(=O)NC(=S)N2CCN(c3ccc(C(F)(F)F)cc3[N+](=O)[O-])CC2)c1	-7.5	7.6	0.4	-10.8	-0.3	3.1	·	·
Fc1ccc2nc(Nc3nc4cc5c(cc4s3)OCO5)sc2c1	-4.7	-9.6	-3.8	-0.4	52.5*	39.7*	45.7*	·	Fam108b ABPP HTS=95.0*
CCOC(=O)CSc1nc2c(sc(=S)n2-c2ccccc2OC)c(=O)n1Cc1ccco1	-3.4	-4.3	-4.0	-1.2	25.6	19.1*	6.6	·

Compound activity: PubChem BioAssay, The Scripps Research Institute Molecular Screening Center
